# According to ChEMBL document CHEMBL4649991:
# “And” between values parts separate entries of the source, which are not always exact repeats. Identical values can stand only once.
# Legend:
# [1] = biological target: Bromodomain-containing protein 4 (Homo sapiens) (UniProt O60885); settings: Compound concentration 10.0 uM, Protein concentration 2.0 uM
# [2] = biological target: T1, Transcription intermediary factor 1-alpha (Homo sapiens) (UniProt O15164); settings: Compound concentration 10.0 uM, Protein concentration 2.0 uM
# T1 sequence (whole entry): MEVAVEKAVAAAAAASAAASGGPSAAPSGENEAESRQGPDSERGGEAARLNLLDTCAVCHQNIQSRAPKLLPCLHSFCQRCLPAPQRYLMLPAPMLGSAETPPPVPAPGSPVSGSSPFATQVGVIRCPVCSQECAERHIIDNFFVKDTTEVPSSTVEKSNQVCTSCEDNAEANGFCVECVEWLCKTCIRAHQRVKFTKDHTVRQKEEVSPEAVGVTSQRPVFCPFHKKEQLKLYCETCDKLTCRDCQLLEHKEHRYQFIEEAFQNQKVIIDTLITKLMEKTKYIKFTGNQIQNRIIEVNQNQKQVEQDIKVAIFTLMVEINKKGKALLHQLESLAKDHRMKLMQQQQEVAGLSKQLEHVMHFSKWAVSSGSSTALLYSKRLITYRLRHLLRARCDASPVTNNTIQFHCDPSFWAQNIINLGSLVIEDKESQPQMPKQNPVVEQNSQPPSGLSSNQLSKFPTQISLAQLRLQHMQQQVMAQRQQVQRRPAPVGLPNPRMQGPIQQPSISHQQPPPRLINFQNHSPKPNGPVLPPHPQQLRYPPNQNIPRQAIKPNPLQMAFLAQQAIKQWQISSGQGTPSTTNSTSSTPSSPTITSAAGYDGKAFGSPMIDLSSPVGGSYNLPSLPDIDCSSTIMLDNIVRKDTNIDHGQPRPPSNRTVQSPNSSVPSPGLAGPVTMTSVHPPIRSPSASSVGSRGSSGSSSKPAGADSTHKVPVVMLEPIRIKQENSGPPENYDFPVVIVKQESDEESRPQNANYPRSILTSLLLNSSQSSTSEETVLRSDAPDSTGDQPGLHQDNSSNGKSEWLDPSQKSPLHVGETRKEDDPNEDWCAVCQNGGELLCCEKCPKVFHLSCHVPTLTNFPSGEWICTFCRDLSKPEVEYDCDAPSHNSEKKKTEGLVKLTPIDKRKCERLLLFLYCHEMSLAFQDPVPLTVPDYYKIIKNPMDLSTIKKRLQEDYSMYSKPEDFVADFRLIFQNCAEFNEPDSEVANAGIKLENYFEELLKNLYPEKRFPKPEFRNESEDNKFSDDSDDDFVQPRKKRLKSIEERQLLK
structure (smiles),measurement,setting,value
Cc1cc(=O)n(C)c2cc(N3C(=O)CC[C@@H](NS(=O)(=O)CC(C)C)[C@@H]3c3ccc(Cl)cc3)ccc12,ΔTm,[1],-0.29 °C and 0.14 °C
same,ΔTm,[2],0.23 °C
